Results published in the supplement of paper PMC6555819.

What was measured:
Test in all cases: PBM binding z-score (relative to random genomic background probes); higher = stronger binding; sequences stand for … in GC…GCGATTGACAGCGTAGAATGAAGG
[1] = system: PPARg:RXRa DBDmut IVT, anti-RXR (DBD mutation: RXRa K156A/R161A, NR concentration 270 nM, RXRa partner concentration 90 nM)
In short: (§1)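 Binding z-scores take random background probes as their reference. They come from custom Agilent 4×180K protein-binding microarrays incubated 1 h with ligand-free nuclear receptor dimers, with antibodies against each partner (one per run) detecting binding. Scanned fluorescence was regression-normalized.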

[2] = system: PPARg:RXRa IVT, anti-PPARg (NR concentration 270 nM, RXRa partner concentration 90 nM)
In short: as §1

[3] = system: PPARg DBDmut IVT, anti-PPARg (DBD mutation: PPARg1 K132A/R137A, NR concentration 270 nM)
In short: as §1

[4] = system: PPARg homodimer (NR concentration 180 nM)
In short: as §1

[5] = system: PXR:RXRa (NR concentration 270 nM, RXRa partner concentration 90 nM)
In short: as §1

[6] = system: PXR homodimer (NR concentration 270 nM)
In short: as §1

[7] = system: RARa:RXR (NR concentration 270 nM, RXRa partner concentration 90 nM)
In short: as §1

[8] = system: RARa homodimer (NR concentration 270 nM)
In short: as §1

[9] = system: RARb:RXRa (NR concentration 270 nM, RXRa partner concentration 90 nM)
In short: as §1

[10] = system: RARb homodimer (NR concentration 270 nM)
In short: as §1

[11] = system: RARg:RXRa (NR concentration 270 nM, RXRa partner concentration 90 nM)
In short: as §1

[12] = system: RARg homodimer (NR concentration 270 nM)
In short: as §1

[13] = system: RXRa DBDmut IVT, anti-RXR (DBD mutation: RXRa K156A/R161A, NR concentration 90 nM)
In short: as §1

[14] = system: RXRa homodimer (NR concentration 180 nM)
In short: as §1

[15] = system: THRa:RXRa (NR concentration 90 nM, RXRa partner concentration 90 nM)
In short: as §1

[16] = system: THRa homodimer (NR concentration 90 nM)
In short: as §1

[17] = system: VDR homodimer (NR concentration 270 nM)
In short: as §1

Row | Sequence | PBM binding z-score [1] | PBM binding z-score [2] | PBM binding z-score [3] | PBM binding z-score [4] | PBM binding z-score [5] | PBM binding z-score [6] | PBM binding z-score [7] | PBM binding z-score [8] | PBM binding z-score [9] | PBM binding z-score [10] | PBM binding z-score [11] | PBM binding z-score [12] | PBM binding z-score [13] | PBM binding z-score [14] | PBM binding z-score [15] | PBM binding z-score [16] | PBM binding z-score [17]
1 | CGAACTAGGTCAATGGACAGTGAAAGGCGACGTA | 7.65 | 7.92 | 4.35 | 2.53 | 0.477 | -0.177 | 1.18 | 0.235 | 3.51 | 2.45 | 3.17 | 4.17 | 1.14 | 2.14 | 1.93 | -0.00999 | 0.0508
2 | CGAAGTAGGTCAAAGGACAGTGAAAGGCGACGTA | 8.31 | 8.72 | 4.59 | 2.49 | 1.66 | 0.0557 | 2.53 | 0.312 | 3.93 | 3.05 | 4.15 | 4.75 | 1.19 | 3.67 | 2.1 | -0.0786 | 0.382
3 | CGAACTAGTTCACCAGGACAGTGAAGAGGTTGGA | 1.56 | 1.11 | 0.126 | -0.235 | 0.423 | 0.241 | 0.0691 | -0.106 | 1.7 | 1.09 | 1.14 | 1.44 | 2.02 | 0.753 | 1.69 | 0.658 | 1.05
4 | ATATGTAGGTTAGGGTAATTCAGAAAGTAGGGAA | 6.57 | 6.48 | 2.48 | 2.03 | 0.958 | 1.34 | 1.34 | 1.87 | 1.33 | 1.35 | 1.05 | 0.966 | 0.835 | 1.16 | 1.72 | 1.34 | 1.11
5 | CGAACTAGGTCAACGGACAGTGAAAGGCGACGTA | 8.1 | 8.37 | -0.094 | 1.63 | 0.839 | -0.0597 | 1.77 | -0.351 | 3.89 | 2.82 | 4.11 | 4.8 | 1.34 | 3.39 | 2.36 | 0.45 | 0.394
6 | ATATGTAGGTTAGGGTCTTTCAGAAAGTAGGGAA | 6.29 | 6.62 | 2.64 | 2.25 | 0.93 | 1.06 | 1.2 | 1.44 | 0.945 | 0.963 | 0.711 | 0.651 | 0.741 | 0.743 | 1.51 | 1.22 | 0.739
7 | CGAACTAGGTCACCAGGACAATGAAGAGGTTGGA | 7.84 | 9.01 | 1.88 | 1.94 | 1.49 | 0.22 | 2.43 | 0.0185 | 4.21 | 3.4 | 4.27 | 5.1 | 1.58 | 3.35 | 3.7 | 2.12 | 0.459
8 | CGAGCTAGGTCAAAGGACAGTGAAAGGCGACGTA | 3.53 | 3.85 | -0.971 | 1.2 | 1.01 | -0.591 | 2.39 | -0.312 | 4.04 | 2.82 | 4.31 | 4.87 | 1.29 | 2.99 | 2.3 | 0.253 | 0.416
9 | CGAACTAGGTCAAACGACAGTGAAAGGCGACGTA | 8.02 | 8.26 | 0.569 | 1.9 | 1.19 | -0.315 | 2.13 | 0.265 | 3.7 | 2.49 | 4.21 | 4.7 | 1.76 | 3.32 | 2.29 | 0.23 | 0.347
10 | ATATGTAGGTTAGGGTCATTCCGAAAGTAGGGAA | 6.18 | 6.86 | 1.28 | 2.67 | 4.29 | 1.79 | 4.8 | 1.82 | 3.43 | 3.13 | 3.89 | 2.85 | 2.61 | 5.22 | 4.18 | 3.01 | 3.59
11 | CGAACTAGGTCACGAGGACAGTGAAGAGGTTGGA | 8.67 | 8.88 | 1.07 | 2.21 | 1.87 | 0.184 | 3.07 | 0.4 | 4.39 | 3.75 | 4.91 | 5.66 | 1.48 | 3.85 | 3.84 | 2.61 | 0.957
12 | CGAACTTGGTCACCAGGACAGTGAAGAGGTTGGA | 1.74 | 2.17 | -0.841 | 0.157 | -0.0595 | -0.183 | 0.344 | -0.448 | 1.38 | 1.06 | 0.959 | 1.47 | -0.0208 | 0.727 | 1.63 | 0.644 | -0.0725
13 | ATATGTAGGTTAGTGTCATTCAGAAAGTAGGGAA | 6.62 | 6.21 | 2.47 | 1.86 | 1.09 | 0.763 | 1.32 | 2.19 | 1.4 | 1.31 | 1.14 | 1.06 | 0.868 | 0.992 | 0.837 | 0.558 | 0.794
14 | CGAACTAGGTCACCAGGAGAGTGAAGAGGTTGGA | 8.2 | 8.65 | 3.69 | 2.38 | 1.22 | -0.0382 | 2.45 | -0.347 | 4.04 | 3.18 | 4.34 | 5.04 | 1.08 | 3.02 | 2.98 | 1.09 | 0.207
15 | CGAACTAGGCCAAAGGACAGTGAAAGGCGACGTA | 5.96 | 5.66 | -0.194 | 0.351 | -0.549 | -0.424 | -0.24 | -0.451 | 1.33 | 0.837 | 0.441 | 1.2 | -0.376 | 0.196 | -0.277 | -0.915 | -0.627
16 | CGAACTAGGTCACAGGACAGTGAAAGGCGACGTA | 8.61 | 8.91 | 3.67 | 2.35 | 1.38 | -0.238 | 2.22 | 0.616 | 4.11 | 3.12 | 4.25 | 4.96 | 1.61 | 3.27 | 2.86 | 0.815 | 0.381
